The values that follow come from PubChem BioAssay AID1508600 (Functional Genomics Laboratory (NCATS/FGL), 2020).

The campaign covered roughly 53,000 sequences. About 3,700 (7%) were called active. Only a selection was taken, and actives are over-represented in it overall. Values without a mark were called inactive.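 How the source made its calls: active means gene knockdowns whose robust z-score for IL-1 alpha signal is at least 2 or at most -2, so actives lie on both sides; inactive means the rest.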

A short description of this assay: Components of the Cytosolic LPS Sensing Pathway: Gene Identification via Genome-wide siRNA Screen.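 Further: robust z of the log signal after scaling to non-targeting control siRNA wells of the plate.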 Particulars: RAW264.7 macrophages, IL-1a HTRF, actives lie on both sides, screened at 100 nM (by protocol), cells primed 5 h with Pam3CSK4 first. Summed up: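 Three distinct siRNAs per gene were tested singly at 100 nM in RAW264.7 macrophages. Following Pam3CSK4 priming and 24 hour LipidA transfection, IL-1a secretion was read by HTRF.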
Regarding GGCUAUGUCUGUUUCCUUUTT against Defa-rs10, the z-score was 0.963.
Turning to GGAUAAGAGGGUGAAGUCATT against Cdyl2, the z-score is -1.06.
Then GGUUAAAAACAACUGAAAGTT against 9630028B13Rik, with -1.04; and GGUCCAAGAGGAAAGACAATT against Adarb2, with 0.67.
Regarding CCAGACGAGGAGAACAUCATT against Samd4b, the z-score is -0.111.
Next, GGCCAUUUACUUGAAGAACTT against Lpin3: -0.0508.
Then GAACAUGGAAAGCAGCAUUTT against Lce1m, with -0.757; and GCCUUCCUCCGUUAAUCCATT against Kank2, with 0.844.
For the sequence GGUCCACCUCAACAAGCUATT against Zfp536, the z-score was 2.57 (active).
Then GGAGUGUGCCCUGAAAGAUTT against Psrc1, with -0.215; and GCCACUGGUUCACCAUGCATT against Ugt1a9, with -0.52; and GGGAAUCAUUAAAUAGGAUTT against Arhgap26, with -0.163.
Take GAUAUCACGGUCAUCUGUCTT against Pde6h: the z-score is -0.19.
Then GGUGGUUUGUGUUACAUUUTT against Ifnar2, with 2.38 (active).
Next, CCUGUACCUGCGUAUUCAATT against Grap: -1.63; CGUUUUUAUGAGGAGGCCUTT against N4bp3: -0.897.
Then GGAUUUCUUCCAGAAGAUGTT against Grhpr, with -1.54; and GGUAAGAAAACUGACCUUATT against Abra, with -0.787; and GGUGAUGUUUUAUGGCAGGTT against Olfr1335, with 0.329.
As for GGAAAAAAUACCAGAAACATT against Klre1, the z-score is -2.68 (active).
Next, GGAGAUUGGCAUAGAGAAGTT against Myo5b: 0.437.
As for GGUCCCUUGAUGUCGAUUATT against Stt3b, the z-score is -1.15.
Next, CCCAAAACUUCGUUUGUGUTT against Vezf1: -0.973.
Then GGCCCAUUACUUGUUGACUTT against Fanci, with 0.378; and GAAAUGCAAGACUCUGCACTT against 1700020L24Rik, with -2.66 (active).
Next, GGCCAUCAGAGUCAACUGUTT against Immt: -0.285.
Take GGAUUUUCAAUUCAUACCCTT against Psmb1: the z-score is -0.189.
Then GCUGUAACCAACAUACCUCTT against Inka1, with -0.91.
As to GGCGGGUUUGCUGAAUAACTT against Lrrc26, the z-score is 2.43 (active).
Regarding GCAUGUUAAGCCUUGUAUATT against Tnpo1, the z-score was -1.67.
GGACUAUGCCAAUGUCAGATT against Zfp763: the z-score was 0.0585.
Then GGCAUCAAGUCCAUUUUUGTT against Slc12a4, with 0.108; and GCAUGGUUUAAUGGCUCGGTT against Atpsckmt, with -1.93.
Then UUUACUCUCAUGGUAACCUTT against Olfr798, with -0.386; and GGCCAAAAAAACAUACAAGTT against Zbtb21, with 4.91 (active); and GGCAAUAAUAAAUAGCACCTT against Homer1, with 0.8.
Then GGUGUACAACUCCUAUAGGTT against P2ry13, with 0.24.
Turning to GAAGCUGUCCAAGUACGAGTT against Atoh7, the z-score was -0.299.
Then CCCUGAUGACAGAAGAAUCTT against Tyms, with -0.802; and GGAUGCUUUACCAAAUGAATT against Slc44a3, with 0.147; and GGCUCACAGGACCUAUUUCTT against Col6a6, with -3.15 (active).
For the sequence CCGUUGGAUACUGUAGUUCTT against Gpr152, the z-score is 0.023.
Take GGAUUAUGGACCUCUUGGUTT against 4930595M18Rik: the z-score is 0.554.
Then GGUUUCUUGCCAAGAAAUUTT against Asic5, with -0.359.
Next, GGGCCAUGAUAGGACACACTT against Nme4: 2.97 (active).
Then GGAAAUGAUCUCUUUUGGATT against Bbs2, with -0.734.
Regarding CCCACGAGGGAUAUAUCUGTT against Cd3d, the z-score is -0.994.
As to GGUACUAAAUCAAACAUCCTT against Angpt1, the z-score was 0.578.
Regarding GCUUAGAAAUCUUAUCCCATT against Hnrnpc, the z-score is -1.19.
Regarding CCAGUAUUUGAGAAUUCUGTT against Gm4788, the z-score is -0.763.
Then GGCUGAAUAAAAUAAGUGUTT against Adra1a, with -1.1.
Then GCAAAACCAAGUGAAUGUGTT against Plac1, with -0.774.
GGUUCAAGGAUGAAUUAGATT against Trappc6b: the z-score was -2.03 (active).
Then GUACAAGUGUGGACCCUUATT against Chchd2, with 0.409; and GGGAAUUCUAUUCAACACUTT against Rps6ka5, with -0.478; and GGCACCGCUAUUCAGAAUUTT against Fgf23, with 0.755.
Then GGAAAAGGAGGUGGUACUGTT against Acan, with 0.743; and GGCUGUCAGUGUUUACAGGTT against Srd5a1, with -0.247.
In the case of GGCUGCCUAUCCCUAAACUTT against Cpt2, the z-score is -0.625.
In the case of GGUAUUCAGUAUUUUGACUTT against Olfr196, the z-score is 1.56.
Next, GGAGCACAGGAAAAUAUAUTT against Mdm2: 0.561.
Next, “CCUUUGGUAAUCUCCAAAATT against Amph”: 0.862; GGAGGUGAAGCUUCGAAUGTT against Slc25a10: 0.052; GGAACUGAUAAACUACUCUTT against Olfr1126: -2.08 (active).
Then GCAGAAAGCAACACGCCCUTT against Pramel20, with 0.631.
On to CGCCAAACAGGCUAGAUCUTT against Ephb2, for which the z-score is -0.101.
Regarding GCAUGUCGCCUUGAAAUUATT against Cpne4, the z-score was 0.202.
For the sequence GGAUGCAGAGAAGAAUCUGTT against Psmd6, the z-score was -2.65 (active).
Then GGACUAUGGCUCAGCACUCTT against Ttyh1, with -0.394; and GGUUCUUUCGACUUCCUGCTT against Ccbe1, with -0.166; and GGGAAAUGGUGAAUCACAGTT against Dpp8, with 2.25 (active).
Next, GGAGCUAGACAAAACUAAATT against Vmn2r81: -0.882.
For GGAAAAGAAAGCAAAGAGATT against Dach1, the z-score was -1.15.
Next, CCUAGAAAAGUCAUUGUCATT against 3010003L21Rik: -2.08 (active); GGUAACAAUCACCAUAUUCTT against 1700029F12Rik: -1.94; GGAGAAGUACAACGCAGCGTT against Wnt7b: -0.273.
With CGGCUGUGUGCAUUUAAAGTT against Bmpr2, the z-score is 0.616.
For the sequence CCAAUGCUUGUGAUAAGCCTT against Krt33a, the z-score was -0.105.
Take CGAAUGAAAGAAUACCGUGTT against Dnajc6: the z-score is 0.0901.
Then “GGGUUAUGGCUGGAAUCUGTT against Slc12a9”, with -1.52.
For GGUGGUACGCAGACUAAAUTT against Ulk1, the z-score was 2.94 (active).
Consider GGAAGAACGACAAGAACAUTT against Tgfbr2, for which the z-score was 1.02.
Then CCUGGAGUUAGUUUGACAGTT against Atf4, with -0.042; and GAGAACCAGGCUAUGUCUGTT against Defa-rs10, with 0.623; and GCAGACAGAAGAACACCAGTT against 1700024G13Rik, with -0.177.
Next, GGGUUCAAUAACCACAUCATT against Ttc13: -2.13 (active); GGUCCAUGAUUGAAACACGTT against Srpr: 0.798.
Then GCAGAUCACUGGAGUAAACTT against Spz1, with -0.381.
GCUAGGAUUGUUCACAAACTT against Spdef: the z-score is -0.707.
Next, GGUAGUUAACACAAAAUUGTT against 4932438H23Rik: 0.334; GGACAAUUCAGAGUGAUAGTT against Mog: -2.21 (active); GGAUUGUUUAUCUGUCUUCTT against Cyp3a44: -1.05.
Then GGACUUUCGUCGUACUCGUTT against Terf1, with -1.73.
Take GCUAGGAGAACCUACAUACTT against Adcy4: the z-score is -0.368.
On to GCCUAAACCUGAGUUAUAATT against Lrig1, for which the z-score is 2.34 (active).
Next, CCCACAACUGCAAAUUGUGTT against Olfr782: -1.21; GCUGUGUGACCAGCUGUUGTT against Krtap9-1: 0.44; GCACUUUGUGCUAGAUGAATT against Ddx39a: -0.688.
Take GGUGCUGCUUUAUUCCUGGTT against Dhcr7: the z-score is -0.632.
Then GCGCGACAAAUCGUAGGCUTT against Mamstr, with -2.13 (active).
Then GGUGUCCAAUUGCCCUAUCTT against Tnfrsf12a, with -1.98.
GGCUGAUGUGAUGAUUGUATT against Ndufs7: the z-score was 2.3 (active).
As for GGAGAAUUAAAAUGUGAAGTT against Hsd17b4, the z-score is 0.161.
Then GGGUCUCUAAGUGCUCCGUTT against Sfxn2, with 0.433; and GGUCUUUGCUACCAACCUGTT against Fignl1, with -2.15 (active); and “GCUUAGACGACUAGACCUGTT against Slit2”, with -0.186.
Then GCAAUUCAGGUUUACUACATT against Fgg, with 0.00733.
